# Test results as given in PubChem BioAssay AID743449 (Broad Institute, 2014).
# Hit rate of the full screen: of about 9,900 compounds, about 90 (0.9%) were called active. Inconclusive results (about 2%) are left out. For the sample, actives were picked, then their nearest neighbours and some compounds at random. Values without a mark were called inactive.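 Rule for the calls: active = mean normalized replicate activity at least 50 and at least half of replicates each reaching 50; inconclusive = only one of the two criteria met; inactive = neither criterion met.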
# Assay: reduction of CTGF mRNA in DLD1 cells – DLD1 colon cancer cells, RT-qPCR, single point, primary screen (AID 743449);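 note: 0% = neutral control wells and 100% = dasatinib control wells; higher means stronger suppression of CTGF expression like dasatinib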
# Conditions: 24 h, at 12.5 µM, stronger effect = higher value
row,Structure (SMILES),inhibition
1,O=C(CC1CC1)N1CC(=O)N2[C@H](CO)[C@@H](c3ccc(C#Cc4cccc(F)c4)cc3)[C@H]2C1,50.5% (active)
2,C/C=C/c1ccc2c(c1)[C@@H]1[C@@H](CCN1S(=O)(=O)c1ccccc1OC)[C@H](CO)N2C,-5.93%
3,O=C(c1cccc(F)c1)N1CCCCN2[C@H](CO)[C@@H](c3ccc(C#CC4(O)CCCC4)cc3)[C@@H]2C1,-4.53%
4,COCC(=O)N1CC[C@@H]2[C@H](CO)Nc3ccc(C#Cc4ccc(F)cc4)cc3[C@@H]21,51.2% (active)
5,O=C(C1CCOCC1)N1CC[C@@H]2[C@@H](CO)Nc3ccc(-c4cccc(F)c4)cc3[C@@H]21,-12.5%
6,CCCN1C[C@H](C)[C@H](OC)CN(C)C(=O)c2cc(NC(=O)Nc3cccc(F)c3)ccc2OC[C@@H]1C,6.58%
7,Cc1ccc(S(=O)(=O)N[C@H]2C=C[C@H](CC(=O)NCc3ccc(Cl)c(Cl)c3)O[C@@H]2CO)cc1,-5.24%
8,C[C@@H]1CN([C@H](C)CO)C(=O)CCCn2nncc2CO[C@H]1CN(C)Cc1cccc(C(F)(F)F)c1,20.5%
9,O=C(C[C@H]1C[C@@H]2c3cc(NC(=O)C4CCOCC4)ccc3O[C@@H]2[C@@H](CO)O1)NCCN1CCCCC1,23.7%
10,COc1ccc(CN(C)C[C@@H]2Oc3ccc(NC(=O)Nc4ccc5c(c4)OCO5)cc3CC(=O)N([C@@H](C)CO)C[C@H]2C)cc1,13.9%
11,CC(C)(C)[S@@](=O)N1Cc2cc(C(=O)NCc3ccccn3)nc(-c3cccc(-c4ccccc4F)c3)c2[C@H]1CCO,-29.9%
12,C[C@H](CO)N1C[C@H](C)[C@H](CN(C)C(=O)Nc2ccc(-c3ccccc3)cc2)OCc2ccccc2-c2ccccc2C1=O,28.1%
13,O=C(Nc1ccc(C(F)(F)F)cc1)Nc1ccc2c(c1)[C@@H]1C[C@H](CC(=O)N3CCc4ccccc4C3)O[C@H](CO)[C@@H]1O2,-58%
14,CCCC(=O)N1CCC2(CC1)CN[C@H](CO)c1[nH]c3cc(OC)ccc3c12,2.25%
15,C[C@@H]1CN([C@@H](C)CO)C(=O)c2ccccc2-c2ccccc2CO[C@H]1CN(C)S(=O)(=O)c1cn(C)cn1,-9.13%
16,O=C(Nc1ccc(-c2ccccc2)cc1)[C@H]1[C@H](CO)[C@H]2Cn3c(cccc3=O)[C@H]2N1CC1CCOCC1,14.4%
17,COc1ccccc1C#Cc1ccc([C@@H]2[C@H]3CN(C(=O)C4CCC4)CCCCN3[C@H]2CO)cc1,14.7%
18,O=C(C[C@@H]1C=C[C@H](NC(=O)c2cnccn2)[C@H](CO)O1)NCc1ccccc1F,7.69%
19,O=S(=O)(Cc1ccccc1)N1CC2(C1)[C@H](c1ccccc1)[C@H](CO)N2CC1CCCC1,63.5% (active)
20,Cc1ccc(S(=O)(=O)Nc2ccc3c(c2)C(=O)N([C@@H](C)CO)C[C@@H](C)[C@H](CN(C)S(=O)(=O)c2cccs2)OCCCC[C@H](C)O3)cc1,-3.15%

row,Structure (SMILES),inhibition
1,COc1ccccc1-c1cccc(-c2nc(C(=O)NCc3ccncc3)cc3c2[C@H](CCO)N([S@@](=O)C(C)(C)C)C3)c1,19.4%
2,CO[C@@H](CN(C)S(=O)(=O)c1ccc(F)cc1)[C@H](C)CN(Cc1ccccc1Cl)[C@H](C)CO,-18%
3,C[C@H]1CN([C@@H](C)CO)C(=O)c2ccccc2-c2ccccc2CO[C@@H]1CN(C)C(=O)[C@H](Cc1ccccc1)N(C)C,-17.8%
4,CCc1nc(N2[C@H](CO)[C@H](c3ccccc3-c3ccc(F)cc3)[C@@H]2C#N)sc1C,-17.7%
5,CS(=O)(=O)N1[C@@H](C#N)[C@H](c2ccc(C#Cc3cccc(F)c3)cc2)[C@@H]1CO,-161%
6,CCS(=O)(=O)Nc1ccc2c(c1)C(=O)N(C)[C@H]1CC[C@@H](CC(=O)N3CCN(C)CC3)O[C@H]1CO2,15.7%
7,O=C(Nc1ccc2c(c1)[C@@H]1C[C@@H](CC(=O)N3CCc4ccccc4C3)O[C@H](CO)[C@@H]1O2)c1ccc2c(c1)OCO2,21.2%
8,C/C=C/c1ccc([C@@H]2[C@H](CO)N(CC3CCCC3)C23CN(S(=O)(=O)CC)C3)cc1,-25.3%
9,COc1cccc(CNC(=O)[C@H]2[C@H](CO)[C@H]3Cn4c(ccc(-c5cncnc5)c4=O)[C@H]3N2C)c1,1.36%
10,COCC(=O)N1[C@H](CO)[C@H](c2ccc(C#CC(C)C)cc2)[C@@H]1CNC(C)=O,26.8%
11,O=C(CC1CC1)N1CC(=O)N2[C@H](C1)[C@@H](c1ccc(/C=C/c3ccccc3)cc1)[C@@H]2CO,16.9%
12,O=C(Nc1ccccc1)[C@@H]1[C@@H](CO)[C@@H]2Cn3c(cccc3=O)[C@H]1N2C(=O)c1ccc(F)cc1,51.2% (active)
13,Cc1cc(C(=O)Nc2ccc3c(c2)C(=O)N(C)[C@@H]2CC[C@@H](CC(=O)O)O[C@H]2CO3)no1,8.49%
14,C[C@@H]1CN([C@@H](C)CO)C(=O)CCCn2nncc2CO[C@@H]1CN(C)C(=O)c1cc(-c2ccccc2)on1,55.9% (active)
15,CCS(=O)(=O)N1CC2(CN(C(=O)c3ccc(F)cc3)[C@@H](CO)c3[nH]c4cc(OC)ccc4c32)C1,11.6%
16,C[C@H](CO)N1C[C@H](C)[C@@H](CN(C)S(C)(=O)=O)Oc2ncc(-c3ccc(F)cc3)cc2C1=O,15.8%
17,COc1ccccc1C#Cc1ccc([C@@H]2[C@@H](CO)N3CCCCN(C(=O)C4CCC4)C[C@H]23)cc1,4.8%
18,C[C@@H]1CN([C@@H](C)CO)C(=O)c2ccccc2-c2ccccc2CO[C@@H]1CN(C)S(=O)(=O)c1cn(C)cn1,63% (active)
19,COc1cccc(NC(=O)C[C@@H]2CC[C@@H]3[C@H](COc4ccc(NS(=O)(=O)c5cccc(F)c5)cc4C(=O)N3C)O2)c1,-76.5%
20,Cc1ccc(S(=O)(=O)N2CC[C@@H]3[C@@H](CO)Nc4ccc(-c5cccc(C(=O)N(C)C)c5)cc4[C@@H]32)cc1,4.93%
